TEAD-YAP inh = TEAD-YAP interaction inhibition | HEK-TIYL cells, TEAD-Gal4/YAP UAS-luciferase luminescence | inhibition, % at 9.12 µM | actives 1.4% (n = 640,000) | AID 1259422; in the data active = inhibition above about 32%
MITF inh = blocks human microphthalmia-associated transcription factor. inhibition, % at 2.6 µM. actives 0.91% (n = 650,000). AID 1259374. AlphaScreen MITF homodimerization, bead proximity signal. O75030; in the data active = inhibition above about 50%
Target sequence (O75030 whole entry, looked up): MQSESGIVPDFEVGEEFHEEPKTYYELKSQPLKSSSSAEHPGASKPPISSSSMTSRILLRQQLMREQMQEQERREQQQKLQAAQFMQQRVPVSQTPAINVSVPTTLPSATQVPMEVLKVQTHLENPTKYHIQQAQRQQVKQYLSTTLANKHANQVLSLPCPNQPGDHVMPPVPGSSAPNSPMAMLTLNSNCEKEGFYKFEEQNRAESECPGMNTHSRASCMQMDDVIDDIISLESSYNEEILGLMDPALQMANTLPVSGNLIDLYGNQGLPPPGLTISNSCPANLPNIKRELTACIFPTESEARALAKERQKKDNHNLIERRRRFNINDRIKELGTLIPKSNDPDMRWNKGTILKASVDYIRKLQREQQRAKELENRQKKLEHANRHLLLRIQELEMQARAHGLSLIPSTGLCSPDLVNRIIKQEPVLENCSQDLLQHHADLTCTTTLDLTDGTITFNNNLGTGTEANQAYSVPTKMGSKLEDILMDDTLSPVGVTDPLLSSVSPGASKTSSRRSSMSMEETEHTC
FBW7 act = activators of human E3 ligase FBW7 | Q969H0 | AlphaScreen FBW7–phospho-cyclin E peptide binding, activator screen | normalized activity (activation), % at 26.1 µM | actives 0.13% (n = 650,000) | AID 1259310; in the data active = normalized activity above about 1.9%;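 note: purified mutant Fbw7 with reduced substrate affinity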
GPR151 activ = activates the human receptor GPR151; activation, % at 11.2 µM; PathHunter beta-arrestin GPR151 cells, luminescence; actives 1% (n = 650,000); AID 1508602; in the data active = activation above about 4.9%
Hits are given with their value; n = inactive. This is a sample that favours compounds with a hit; in the whole collection about 3.4% have one here.

SMILES | TEAD-YAP inh | MITF inh | FBW7 act | GPR151 activ
N#C/C(=C\c1cccc(Cl)c1Cl)c1nn(CCO)c(N)c1C#N | 49 | n | n | n
CCn1cc(C(=O)N(C)c2cc(Cl)ccc2OC)c2cc(OC)c(OC)cc2c1=O | n | n | n | n
COc1ccc2cc(CCNC(=O)c3ccc(C)cc3)c(=O)[nH]c2c1 | n | n | n | n
CCOc1ccc(/C=N/NC(=O)C(C)Nc2ccc(Br)cc2)cc1O (stereo not given) | n | n | n | n
CN(CC(=O)NCc1ccccc1Cl)S(=O)(=O)c1ccc2[nH]c3c(c2c1)CCCC3 | n | n | n | n
CN1CCN(c2ncn(-c3ccc(Nc4nccc(-c5cc(F)cc(N(C)C)c5)n4)cc3)n2)CC1 | 35 | n | n | n
O=C1N[C@@H](CO)C(=O)N2CCN(C(=O)OCc3ccccc3)C[C@H]12 | n | n | n | n
Nc1nc(NCc2ccccc2)cc(N2CCCC2CO)n1 (stereo not given) | 45 | n | n | n
CCCc1ccc(Oc2c(C(F)(F)F)oc3cc(OC(C)=O)ccc3c2=O)cc1 | 83 | n | n | n
OCc1nc2ccc(-c3ccc4nc(CO)[nH]c4c3)cc2[nH]1 | 58 | n | n | n
Cc1ccc(CC(=O)Nc2nc3c(s2)CCCC3)cc1 | n | n | n | n
COc1ccc(-c2nc(Nc3ccc(N4CCOCC4)cc3)c3ncn(-c4ccccc4)c3n2)cn1 | 34.1 | n | n | n
O=c1[nH]c(=O)n(-c2ccccc2F)c(O)c1/C=C1\C=CC=N1 | 57 | n | n | n
COc1cn(-c2ccc(F)cc2)nc1C(=O)Nc1ccccc1SC | 32 | n | n | n
COc1ccc(/C(N)=N/OC(=O)c2ccc(C)cc2Cl)cc1 | n | n | n | n
Cn1c(/C=C/c2ccccc2)nc2ccccc21 | 93 | n | n | n
O=C1C(=O)N(CN2C(=O)C(=O)c3ccccc32)c2ccccc21 | n | n | n | n
COc1ccc(OC)c(C2SCCN2S(=O)(=O)c2cccc([N+](=O)[O-])c2)c1 (stereo not given) | n | n | n | n
COc1cc(-c2nnc3s/c(=C\c4ccc(N(C)C)cc4)c(=O)n23)cc(OC)c1OC | n | n | n | n
Cc1onc(-c2ccccc2Cl)c1C(=O)Nc1cccc([N+](=O)[O-])c1C | n | n | n | n
Cc1nc2ncccn2c1-c1csc(Nc2ccc(Cl)cc2)n1 | 54 | n | n | n
Cc1ccc(C(NC(=O)c2ccccc2)c2ccc3cccnc3c2O)cc1 (stereo not given) | n | n | n | n
CCCc1nnc(SCC(=O)N2CCc3ccccc32)n1CCOC | n | n | n | n
O=[N+]([O-])c1ccc(S(=O)(=O)Nc2cccc3cc4ccccc4nc23)cc1 | 80 | n | n | n
COc1cc(/C=N/Nc2nc3c(c(=O)[nH]c(=O)n3C)n2CC(C)O)ccc1O (stereo not given) | n | n | n | n
SMILES | TEAD-YAP inh | MITF inh | FBW7 act | GPR151 activ
O=C(N/N=C\c1ccc(O)cc1O)c1ccc(=O)[nH]n1 | n | 60 | n | n
NC(=O)C1CCCN(Cc2c(C(=O)N3CCCCCCC3)nc3ccc(Cl)cn23)C1 (stereo not given) | n | n | n | n
COc1cc(C(=O)Oc2ccc([N+](=O)[O-])c3cccnc23)cc(OC)c1OC | n | n | n | n
COCCCNC(=O)c1ccc(SCc2cccc(OC)c2OC)c([N+](=O)[O-])c1 | 61 | n | n | n
Cc1ccc2[nH]c(C)c(CCNS(=O)(=O)c3cc([N+](=O)[O-])ccc3C)c2c1 | n | n | n | n
Cc1ccccc1C(=O)Nc1ccc(OC(=O)c2ccccc2C)cc1 | 64.0 | n | n | n
CCOC(=O)C1CCCN(c2cc(Nc3ccc4c(c3)OCCO4)c3c4c(onc24)-c2ccccc2C3=O)C1 (stereo not given) | 38 | n | n | n
COc1ccc(CCN(C)C2CCCN(Cc3ccn[nH]3)C2)cc1OC (stereo not given) | n | n | n | n
CCNC(=O)c1ccc(CN2CCN(c3ccccc3)CC2)cc1 | n | n | n | n
COc1ccc(C(=O)/C=C(\C)Nc2ccc(Cl)cc2)cc1 | n | n | n | n
COc1ccc(N=Cc2c(O)n(-c3cccc(OC)c3)c(=O)[nH]c2=O)cc1 | n | 76 | n | n
CSCCC(NC(=O)/C(=C/c1ccc(F)cc1)NC(=O)c1ccccc1)C(=O)O (stereo not given) | n | n | n | n
CCc1cccc(NC(=O)Cn2cc(-c3ccc(OC)cc3)c(N3CCOCC3)n2)c1 | n | n | n | n
COC(=O)c1ccc(C(=O)OC)c(S(=O)(=O)Nc2cc(OC)c(Cl)cc2OC)c1 | 45 | n | n | n
c1ccc(CNc2nc(NCc3cccnc3)nc3c2ncn3-c2ccsc2)cc1 | n | n | n | n
CCCCCc1c2c(C)c(C(=O)OCC)nc-2cc2n1CC(C)=C2C | 41 | n | n | n
CCOc1cc(C(=O)Nc2ccc(-c3nc4cc(Cl)cc(Cl)c4o3)cc2)cc(OCC)c1OCC | n | n | n | n
CC1CCCCN1Cc1cc(Cl)c2cccnc2c1O (stereo not given) | 73 | n | n | n
CNC(=O)c1ccc(Nc2cc(Nc3ccccc3C(=O)NC)c(C(F)(F)F)cn2)nc1 | 88 | n | n | n
COc1ccc(CCNc2ncnc3ccc(I)cc23)cc1OC | 73.9 | n | n | n
O=C(CSCc1c(Cl)cccc1Cl)N1CCOCC1 | n | n | n | n
COc1cc(SC)ccc1C(=O)OCc1nnc(-c2ccc(Cl)cc2)o1 | n | n | n | n
Cc1sc(NC(=O)Cc2cccs2)nc1-c1ccc2c(c1)CC(C)N2S(C)(=O)=O (stereo not given) | 52.3 | n | n | n
Nc1ccc(C(=O)OCCCc2nc3cc4ccccc4cc3[nH]2)cc1 | n | n | n | n
CN1C(=O)/C(=C/C2=Cc3ccccc3OC2)SC1=S | n | n | n | n
SMILES | TEAD-YAP inh | MITF inh | FBW7 act | GPR151 activ
O=C(CN1CCOCC1)Nc1cccc(Oc2cnccn2)c1 | n | n | n | n
COCCNc1ccnc2c(-c3cccc(N(C)C)c3)cnn12 | n | n | n | n
N#Cc1cc2c(N)c(C(=O)c3ccc4c(c3)OCO4)sc2nc1N | n | n | 5.1 | n
Cc1ccccc1C(=O)N(CC(=O)Nc1sc(C)c(C)c1C(N)=O)C1CCCCC1 | n | n | n | n
NC(=O)c1sc2nc3c(c(-c4ccco4)c2c1N)CCCCC3 | 39.7 | n | n | n
COc1cc(/C=C(/C(C)=O)[N+](=O)[O-])ccc1O | n | n | n | n
CCOc1ccccc1NC(=O)C(=O)NC(C)c1ccccc1 (stereo not given) | n | n | n | n
CC1=C(C(=O)Nc2ccccc2C)C(c2cccc(O)c2)NC(=S)N1 (stereo not given) | n | n | n | n
CCC(=O)N=c1sc2cc(S(C)(=O)=O)ccc2n1C | n | n | n | n
N#CC1=C(N)Oc2cc3c(cc2C1c1cccc(Br)c1)OCO3 (stereo not given) | 61 | n | n | n
CC(=O)Oc1ccc2c(=O)c(Oc3ccccc3)c(C(F)(F)F)oc2c1 | n | n | n | n
COc1ccccc1-c1cc(C(=O)N/N=C/c2cccc(OC)c2O)[nH]n1 | 40 | n | n | n
COc1cccc(C2C=C(c3cccc(Br)c3)Nc3ncnn32)c1 (stereo not given) | 39 | n | n | n
Cc1sc2ncnc(NCC3COc4ccccc4O3)c2c1C (stereo not given) | 48 | n | n | n

Screens (PubChem BioAssay)
